Screening data deposited in PubChem by National Center for Advancing Translational Sciences (NCATS).
CHX counter = Cycloheximide Counterscreen for Small Molecule Inhibitors of Shiga Toxin; max response, %; 300,000 tested, 12% active; AID 2314, 2010; cell reporter, cycloheximide protein synthesis inhibition counterscreen; in the data active = max response mostly above about 13%, no sharp cut-off; inactive = mostly below about 14%; note: read at 38.3 µM for the half of the compounds with a filed dose
Pf growth 48h = Primary qHTS for delayed death inhibitors of the malarial parasite plastid, 48 hour incubation; Potency, µM (titrated, usually from 28.7 µM), actives largely listed as inhibitors; P. falciparum luciferase growth in erythrocytes, 48 h; 310,000 tested, 5.9% active
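A one-generation exposure of luciferase-tagged malaria parasites in RPMI 1640/Albumax erythrocyte culture, 37 C and 5% CO2. Inhibition is inferred from decreased luminescence after adding detection reagent.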
Shiga toxin inh = A qHTS for Small Molecule Inhibitors of Shiga Toxin; AID 2315, 2010; 290,000 tested, 9.2% active; Vero cells, Shiga toxin protein synthesis inhibition reporter; inhibition, % at 38.7 µM; in the data active = inhibition mostly above about 28%, no sharp cut-off; inactive = mostly below about 43%
Pf growth 96h = Primary qHTS for delayed death inhibitors of the malarial parasite plastid, 96 hour incubation; P. falciparum luciferase reporter growth, 96 h; Potency, µM (titrated, usually from 28.7 µM), most hits filed as inhibitors; 320,000 tested, 6.9% active; AID 504834, 2011
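Erythrocytes infected with luciferase-expressing P. falciparum were dispensed at 2% hematocrit and 0.05% parasitemia (final), then incubated with compounds 96 hours at 37 C in 5% CO2. Luminescence after detection reagent addition reported growth.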
LmPK inh = qHTS Assay for Inhibitors of Leishmania Mexicana Pyruvate Kinase (LmPK); Q27686; purified LmPK, Kinase-Glo ATP luminescence, 1 h; 290,000 tested, 0.37% active; Potency, µM (titrated, usually from 57.5 µM), hits mostly inhibitors
Target sequence (Q27686 whole entry, looked up): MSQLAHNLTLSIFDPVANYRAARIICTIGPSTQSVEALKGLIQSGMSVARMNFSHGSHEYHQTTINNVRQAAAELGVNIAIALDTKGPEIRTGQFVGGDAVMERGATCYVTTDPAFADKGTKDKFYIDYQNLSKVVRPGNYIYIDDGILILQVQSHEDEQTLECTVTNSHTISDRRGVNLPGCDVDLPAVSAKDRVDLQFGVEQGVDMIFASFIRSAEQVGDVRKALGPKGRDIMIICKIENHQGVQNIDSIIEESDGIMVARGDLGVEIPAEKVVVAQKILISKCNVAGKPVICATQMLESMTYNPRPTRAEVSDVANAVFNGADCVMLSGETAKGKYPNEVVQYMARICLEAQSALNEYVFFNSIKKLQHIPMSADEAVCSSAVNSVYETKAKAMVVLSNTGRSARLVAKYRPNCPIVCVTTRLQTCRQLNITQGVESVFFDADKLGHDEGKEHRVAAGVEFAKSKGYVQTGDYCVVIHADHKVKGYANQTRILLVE
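Purified LmPK (0.1 nM) converted ADP (0.1 mM) to ATP with PEP (0.5 mM) in imidazole buffer pH 7.2 with KCl and MgCl2, 1 h at room temperature. ATP was read by Kinase-Glo luminescence; data normalized to uninhibited and no-enzyme controls.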
Large screens that a line does not name were inactive. This is a sample that favours compounds with a hit; in the whole collection about 22% have one here. Unless noted, calls come from the whole dose curve; as a rule, active = well fitted inhibition curve with a large enough effect; inconclusive = small, poorly fitted or top-dose-only effect, or another doubt; inactive = no such curve, though single readings can be large or run the other way.

CCc1ccc(CN(C)C(=O)c2cc(COc3c(F)cccc3F)on2)cc1	Pf growth 96h inconclusive
COc1ccccc1/C=C/C(=O)NNC(=O)c1cccs1	CHX counter 26.3, Shiga toxin inh 70.9
CN(C)C(=O)COC(=O)Cc1ccc(OC(=O)c2ccc(N=C(N)N)cc2)cc1	Pf growth 96h inconclusive (no result: CHX counter, Shiga toxin inh, LmPK inh)
COc1ccc(CCN(Cc2cc3ccc(C)cc3n3nnnc23)C(C)=O)cc1OC	none
CC(C(=O)Nc1ccccc1C#N)N1C(=O)NC2(CCCCCC2)C1=O (stereo not drawn)	none (no result: CHX counter, Shiga toxin inh, LmPK inh)
C/C(CC(=O)Nc1ccc2c(c1)OCO2)=N\NC(=O)OC(C)(C)C	none
O=C(CS(=O)(=O)c1ccccc1)Nc1ccc(Cl)cn1	Shiga toxin inh 67
COc1cccc(NC(=O)CN(C)C(=O)Cc2cccc3ccccc23)c1	Pf growth 48h inconclusive (no result: CHX counter, Shiga toxin inh, LmPK inh)
COc1ccc(C(=O)Nc2ccnn2C2CCN(C(=O)c3cc(C)on3)CC2)cc1	none
Fc1ccc(NC(=S)N/N=C/c2ccc(F)c(F)c2)cc1	CHX counter 29, Pf growth 96h inconclusive
CC1=Nc2cc(C(=O)N3CCCCC3)ccc2Sc2ccc(C)cc21	Pf growth 48h 9.28µM
O=C(Nc1ccc2ncccc2c1)Nc1ccc2ncccc2c1	CHX counter 18.7, Pf growth 48h inconclusive, Shiga toxin inh 46.8, Pf growth 96h inconclusive
Cc1cccc(C2NC(=O)c3c(sc(C)c3C)N2)c1O (stereo not drawn)	none
NC(=O)c1ccc[n+]([C@@H]2O[C@H](COP(=O)([O-])OP(=O)(O)OC[C@H]3O[C@@H](n4cnc5c(N)ncnc54)[C@@H](O)[C@@H]3O)[C@@H](O)[C@@H]2O)c1	none (no result: CHX counter, Shiga toxin inh, LmPK inh)
COC(=O)NCC(C)OC(=O)Nc1cccc(Cl)c1 (stereo not drawn)	CHX counter 11, Pf growth 96h inconclusive
CC(=O)Nc1ccc(Nc2nc(-c3sc(NC(C)=O)nc3C)cs2)cc1	Pf growth 48h inconclusive, Pf growth 96h inconclusive
COc1ccc2c(c1OC)C(=O)OC2Nc1nc(-c2cccc([N+](=O)[O-])c2)cs1 (stereo not drawn)	CHX counter 56.9, Shiga toxin inh 42.9
COc1ccc(OC)c(NC(=O)NCc2cccnc2)c1	Pf growth 96h inconclusive
Cc1cc(C(=O)Nc2ccc(F)cc2F)on1	CHX counter 14.5
CN(C)c1ccc(C(=O)Nc2ccc(S(=O)(=O)Nc3nccs3)cc2)cc1	none
O=S(c1ccc2ccccc2c1)c1cnns1 (stereo not drawn)	Pf growth 48h inconclusive, Pf growth 96h inconclusive
Clc1ccccc1-c1nnc2n1-c1ccccc1SC2	Pf growth 48h inconclusive, Pf growth 96h inconclusive
Cn1nnnc1SCC(=O)Nc1ccc2c(c1)OCO2	CHX counter 26, Shiga toxin inh 114, Pf growth 96h inconclusive
CCc1cc2c(=O)c(-c3nc4ccccc4n3C)coc2c(CN2CCOCC2)c1O	none (no result: Pf growth 96h)
CC(=O)Nc1c(-c2ccccc2)c2cc(Br)ccc2[nH]c1=O	Pf growth 96h inconclusive
CC1CCc2nc3sc4c(c3c(N)c2C1)CCCC4 (stereo not drawn)	CHX counter 33, Shiga toxin inh 56
Cc1nc(NC(=O)c2ccccc2O)sc1C	CHX counter 18 (no result: Pf growth 48h)
O=C(Cc1c(C(=O)O)[nH]c2ccccc12)Nc1ccc2c(c1)OCO2	Pf growth 48h inconclusive, Pf growth 96h 13.1µM
COc1ccc(Br)cc1C1NC(c2ccc3c(c2)OCO3)=CC(c2cc(Cl)ccc2O)N1 (stereo not drawn)	CHX counter 45, Shiga toxin inh 90 (no result: Pf growth 48h, Pf growth 96h, LmPK inh)
CC(C)n1cnc2c(Nc3cccc(Cl)c3)nc(NCCCO)nc21	Pf growth 48h inconclusive, Pf growth 96h 15µM
CCCc1ccc(OCCNC(=O)CC)cc1	CHX counter 16 (no result: Pf growth 96h)
Cc1cc(F)ccc1S(=O)(=O)N1CCCOC1CNC(=O)C(=O)NC1CCCC1 (stereo not drawn)	none
COc1cccc(CNC(=O)C(c2ccc(Cl)cc2)C(C)C)c1 (stereo not drawn)	Pf growth 48h 9.28µM, Pf growth 96h 6.57µM
FC(F)(F)c1ccc2c(c1)nc1n2CCCC1	CHX counter 21.5, Pf growth 48h inconclusive
COc1ccc(/C=C/C(=O)Oc2cc(O)cc(O)c2)cc1	CHX counter 21.5, Pf growth 48h inconclusive, Shiga toxin inh 35.1, Pf growth 96h inconclusive
CCCCOC(=O)Nc1ccc(S(=O)(=O)Nc2ccc([N+](=O)[O-])cc2)cc1	none
O=C(NCCC(=O)N1CCN(C(=O)c2ccco2)CC1)c1ccc(Br)cc1	none (no result: CHX counter, Shiga toxin inh, LmPK inh)
O=C(COC(=O)c1ccc(O)cc1)NCCCc1ccccc1	Pf growth 48h inconclusive, Pf growth 96h inconclusive
CC1CC(C)(C)NC(=S)N1CCCC(=O)N1CCN(c2ccccc2F)CC1 (stereo not drawn)	Pf growth 48h inconclusive, Pf growth 96h inconclusive
O=C(NC(=S)Nc1ccc(Cc2ccncc2)cc1)c1ccccc1F	CHX counter 24.4, Pf growth 48h inconclusive
CC(Oc1ccc2c3c(c(=O)oc2c1)CCC3)C(=O)NCCCn1ccnc1 (stereo not drawn)	Pf growth 96h inconclusive
C=CCc1cc(/C=C2/NC(=O)NC2=O)cc(OCC)c1O	Pf growth 96h 1µM
CC(=O)N1CCN(C(=O)c2ccc(Cl)c(S(=O)(=O)N3CCCCCC3)c2)CC1	Pf growth 48h inconclusive (no result: CHX counter, Shiga toxin inh, LmPK inh)
O=C(O)c1cccc(N2C(=O)c3ccc(Oc4ccc(Cl)cc4)cc3C2=O)c1	CHX counter 20
O=C(CCS(=O)(=O)c1ccccc1)Nc1ccc(Cl)cn1	CHX counter 24, Shiga toxin inh 61
Cc1cc(NC(=O)CSCC(=O)Nc2nc3ccccc3s2)no1	none (no result: CHX counter, Shiga toxin inh, LmPK inh)
O=P(Cc1ccccn1)(c1ccccc1)c1ccccc1	Pf growth 96h inconclusive
CCn1c(-c2cc(-c3ccc(OC(C)C)cc3)nc3ccccc23)n[nH]c1=S	CHX counter 31.1, Pf growth 96h 1.47µM (no result: Pf growth 48h)
O=C1c2ccccc2C(Nc2ccc(S(=O)(=O)N3CCCCC3)cc2)N1Cc1ccco1 (stereo not drawn)	Pf growth 96h inconclusive (no result: Pf growth 48h)
CCC1CSC(Nc2ccc(C(=O)/C=C/c3ccc(Oc4ccccc4)cc3)cc2)=N1 (stereo not drawn)	CHX counter 47.1, Pf growth 48h 10.4µM, Shiga toxin inh 30.3, Pf growth 96h 6.57µM
COC(=O)C1CCN(c2cc(=O)n(-c3ccccc3Cl)c(=O)[nH]2)CC1	Pf growth 48h 6.6µM
CN(CC(=O)Nc1ccccc1Br)C(=O)CCC1CCCC1	CHX counter 56.8, Shiga toxin inh 44.9, Pf growth 96h inconclusive
O=C(NCCOc1ccccc1)c1cc(C(=O)NCCOc2ccccc2)cc([N+](=O)[O-])c1	Pf growth 48h 11.7µM, Pf growth 96h inconclusive
Cc1cc(C)cc(NC(=O)c2cccc(N3C(=O)C4C5C=CC(C5)C4C3=O)c2)c1 (stereo not drawn)	Pf growth 48h inconclusive, Pf growth 96h 4.7µM
Cc1cccnc1NC(=S)NC(=O)c1cncc(Br)c1	CHX counter 35, Shiga toxin inh 91
Cc1cc(/C=C2/NC(=S)NC2=O)c(C)n1-c1cccnc1	CHX counter 37.2, Shiga toxin inh 50.8
